TIM10 inh – TIM10 yeast growth inhibition | AID 463195 | actives 1.4% (n = 330,000) | S. cerevisiae TIM10 strain growth, BacTiter-Glo luminescence, 24 h | inhibition, % at 10 µM;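 active means inhibition of 40% or more at the single tested concentration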;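 further: wild-type TIM10 isogenic control strain grown at permissive 25 °C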
NALP3 yeast inh – blocks the NALP3 inflammasome reconstituted in yeast | AID 2825 | Yeast reconstituted NLRP3/ASC/caspase-1, beta-gal luminescence, 24 h | actives 0.39% (n = 330,000) | inhibition, % at 10 µM;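 active means inhibition of 50% or more; inactive means inhibition below 50%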;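 further: plate controls were induced DMSO wells for no effect and uninduced yeast grown without galactose for full effect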
PfHsp90 set2 – inhibits growth of yeast expressing Plasmodium falciparum Hsp90; S. cerevisiae expressing PfHsp90, BacTiter-Glo ATP, 48 h; yeast lacking PDR1 and PDR3 efflux regulators; inhibition, % at 9.4 µM; actives 0.32% (n = 310,000); AID 504621;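 active means every replicate shows inhibition above about 80%, whatever the replicate mean, limit read from the data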;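 further: 0% = DMSO neutral controls and 100% = 20 µM radicicol positive controls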
SKKanGAS inh – SKKanGAS growth inhibition. S. pyogenes SKKanGAS, kanamycin growth, BacTiter-Glo, 6 h. inhibition, % at 7.5 µM. actives 1.3% (n = 300,000). AID 1662;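 active means mean replicate score, as percent of positive control median, at least 50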;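 further: strain carries kanamycin resistance gene driven by streptokinase promoter and grows in 40 µg/ml kanamycin; loss of luminescence reflects streptokinase promoter inhibition or plain growth inhibition; 0% = median of DMSO wells and 100% = positive control at its reference dose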
tim23-1 inh – tim23-1 yeast growth inhibition; S. cerevisiae tim23-1 growth, BacTiter-Glo luminescence, 24 h; actives 1.3% (n = 330,000); inhibition, % at 20 µM;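 active means growth inhibition of the mutant yeast at or above 50%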;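 further: temperature-sensitive mutant grown at 25 °C; plate controls were DMSO-treated mutant yeast for no effect and medium wells lacking yeast for full effect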
tim10-1 inh – inhibits growth of tim10-1 mutant yeast; AID 463190; actives 2.2% (n = 330,000); S. cerevisiae tim10-1 ts strain growth, BacTiter-Glo, 24 h; inhibition, % at 20 µM;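 active means inhibition of at least 40%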;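 further: mutant grown at 25 °C; 0% = DMSO wells with yeast and 100% = wells holding no yeast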
tim10-1 conf – confirmation of tim10-1 mutant yeast growth inhibitors. shares compounds with tim10-1 inh. S. cerevisiae tim10-1 ts strain growth, BacTiter-Glo, 24 h. inhibition, % at 20 µM. actives 56% (n = 7,400). AID 463213;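 active means inhibition of yeast growth at or above a set limit in either of two repeat tests at 20 µM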;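 further: tim10-1 mutant grown at permissive 25 °C to find synthetic lethal compounds; 0% = DMSO yeast wells and 100% = medium wells without yeast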
tim10 confirm – TIM10 yeast growth inhibition, confirmed. shares compounds with TIM10 inh. actives 63% (n = 4,600). S. cerevisiae tim10 strain growth, BacTiter-Glo luminescence, 24 h. inhibition, % at 10 µM;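 active means inhibition of yeast growth at or above a set limit in either of two replicates at 10 µM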;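 further: this counterscreen used the strain with wild-type TIM10; 0% = yeast with DMSO and 100% = medium wells lacking yeast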
* = called active by the depositor; / = no result given. Sampled rows, rich in hits. Any-hit rate of the full collection: about 4.6%.

SMILES	TIM10 inh	NALP3 yeast inh	PfHsp90 set2	SKKanGAS inh	tim23-1 inh	tim10-1 inh	tim10-1 conf	tim10 confirm
CN(C(=O)c1cccc(NC(=O)Cc2cccc(NC(=O)C3CCCN(C(=O)C4CCCCC4)C3)c2)c1)C1CC1 (stereo not drawn)	/	/	-21	/	/	/	/	/
Cc1cccc(NC2=C(NC(=O)c3ccccc3)C(=O)c3ccccc3C2=O)c1	36	22	-55	26	50	20	/	/
Cc1ccn2c(NC3CCCC3)c(-c3ccncc3)nc2c1	11	2	-26	1	16	-1	/	/
N#CC(c1ccc(Cl)cc1)N1CCOCC1 (stereo not drawn)	12	19	-2	1	15	-6	/	/
C/C(=N\NC(=S)NCc1ccccc1)c1ccco1	23	-15	-11	22	-18	17	/	/
Cc1ccc(-n2sc3ccccc3c2=O)cc1S(=O)(=O)N1CCCCC1	57*	9	106*	90*	17	87*	89*	76*
CCc1ccc2c(c1)C1(C(=O)N2)N2CCCC2C(C(=O)c2ccc3ccccc3c2)C12C(=O)Nc1ccccc12 (stereo not drawn)	33	3	20	29	34	38	/	/
Oc1ccccc1C=NNC(=S)Nc1ccc(F)cc1	/	/	-9	/	/	/	/	/
Cc1cccc(NC(=S)N/N=C/c2ccc3c(c2)OCO3)c1	47*	-24	-25	-4	45	42*	29	25
C=CCn1c(SCC#N)nc2sc(CC)cc2c1=O	-16	-7	/	16	7	-3	/	/
CC1Cc2ccccc2N1C(=S)NC(=O)c1ccco1 (stereo not drawn)	34	-5	3	-7	13	40*	36*	/
Cc1ccc(-c2csc(-c3c[nH]c4ccccc34)n2)c(C)c1	43*	29	-23	92*	41	41*	39*	48*
CC(=O)Nc1cccc2c1C(=O)N(c1ccccc1OC(C)=O)C2=O	5	16	-29	17	9	6	/	/
Clc1ccc2c(c1)c1cc(Cl)ccc1n2CN1CCOCC1	51*	18	/	33	-12	63*	39*	59*
CN(C)c1ccc(Nc2nc(N)c3ccccc3n2)cc1	44*	19	60	37	43	55*	50*	36*
N/C(=N\OC(=O)c1cccc(Br)c1)c1ccc([N+](=O)[O-])cc1	4	31	-9	-15	16	20	/	/
CN(C)CCCN(C(=O)c1ccc(Br)s1)c1nc2cc3c(cc2s1)OCCO3	56*	35	/	-2	43	64*	60*	47*
COc1ccc(C(=O)N/N=C(\N)c2cc3ccccc3oc2=O)cc1	-14	-15	-9	-3	4	10	/	/
COc1cccc(C(=O)NC(=S)Nc2ccccc2N2CCCC2)c1	49*	16	-26	-11	35	41*	30*	44*
CC(C)C[C@H](NC(=O)c1nc[nH]c1C(=O)NCc1ccc(CNC(=O)OC(C)(C)C)cc1)C(=O)OCc1ccccc1	4	17	11	20	19	3	/	/
c1ccc(Nc2cccc(Nc3ccccc3)n2)cc1	60*	28	-6	40	39	64*	57*	-10
O=c1c2ccccc2nc2c3ccccc3c(NCc3cccnc3)nn12	49*	13	-17	13	24	54*	64*	51*
O=C1c2cccc3c([N+](=O)[O-])ccc(c23)C(=O)N1c1nccs1	69*	-1	/	4	38	84*	73*	96*
O=C(NCCCNC(=O)c1cnccn1)c1cccc(Cl)c1	6	-17	-27	-2	6	2	/	/
Cc1cccc(-c2nnc3sc(-c4ccccc4C)nn23)c1	41*	18	-80	9	33	55*	66*	44*
SMILES	TIM10 inh	NALP3 yeast inh	PfHsp90 set2	SKKanGAS inh	tim23-1 inh	tim10-1 inh	tim10-1 conf	tim10 confirm
Cc1ccc2ccccc2c1COC(=O)c1nonc1N	50*	-9	4	-8	26	43*	43*	50*
CCOC(=O)CNC(c1ccccc1)c1cc(Br)ccc1NC(=O)OCC (stereo not drawn)	20	7	-2	18	22	30	/	/
O=c1c(Cl)c(NCc2ccc(F)cc2)cnn1C12CC3CC(CC(C3)C1)C2	52*	31	5	-7	44	47*	38*	-2
COc1cccc2cc(C(=O)Oc3ccccc3)c(=O)oc12	1	8	2	-2	10	5	/	/
Cc1ccc(-c2nc3c(c(=O)c4ccccc4n3C)c(=O)n2-c2ccc(F)cc2)cc1	-7	4	5	24	9	-18	/	/
Cc1cccc[n+]1CCCCCCCCCC[n+]1ccccc1C	46*	14	-15	-14	50	52*	70*	47*
Cc1cc(=O)n2[nH]c(SCc3c(F)cccc3Cl)nc2n1	19	19	-6	6	-9	-10	/	/
CCOC(=O)C(C(=O)OCC)c1cc(Br)c2noc3c2c1C(=O)c1ccccc1-3	44*	17	19	91*	46	42*	39*	27
C=CCOc1ccc(C2/C(=C(\O)c3ccc4c(c3)CC(C)O4)C(=O)C(=O)N2CCN2CCOCC2)cc1OCC (stereo not drawn)	3	-7	-4	-1	16	-8	/	/
Cc1nc(N)sc1N=Nc1ccc(Br)cc1	60*	28	-14	12	48	44*	29*	58*
Cc1cccc(/C=C/C(=O)c2ccc([N+](=O)[O-])o2)c1	89*	34	103*	56*	45	53*	7	98*
O=C(CN1CCCCC1)NC(=O)NC1CCCCC1	6	11	/	/	-5	-17	/	/
O=Cc1ccc2cccnc2n1	-5	-16	/	2	6	16	/	/
O=C(CN1CCN(S(=O)(=O)c2ccc(Cl)cc2)CC1)NCC1(N2CCOCC2)CCCCC1	9	19	0	/	-1	-2	/	/
COc1ccccc1/C=c1\sc2nc(-c3ccccc3OC)nn2c1=O	50*	15	-2	/	47	49*	54*	24
O=C(Cc1ccc(Cl)cc1)Nc1cccc(S(=O)(=O)N2CCCCC2)c1	-4	16	-1	/	11	7	/	/
Cc1cc(C)c2c(=O)n(CC(=O)Nc3ccc(Cl)cc3)sc2n1	86*	21	1	-2	18	91*	93*	96*

Screens as filed in PubChem BioAssay.
